HepG2 viability: HepG2 cytotoxicity, counter-screen for TGF-b inhibitors; HepG2 CAGA-GFP viability, ATP luminescence, 18 h; Potency, µM (doses to about 46.1 µM), inactives show at the highest dose activity change, negative = cytotoxicity, most hits filed as cytotoxic; actives 0.76% (n = 410,000); AID 588856
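HepG2 CAGA-GFP cells (1000/well, DMEM with 1% FBS) received compound, then TGF-beta at 500 pg/mL final, and were incubated 18 hours at 37 degrees C. Viability was read by CellTiter-Glo luminescence. Media-only wells were set as complete cell-killing and DMSO as no toxicity.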
TGFb SMAD3 inh: TGF-b pathway inhibition. HepG2 CAGA-GFP TGF-b/SMAD3 reporter, GFP fluorescence, 18 h; TGF-beta stimulated, 500 pg/mL final. AID 588855. Potency, µM (series often up to 46.1 µM), inactives show at the highest dose activity, negative = inhibition, usual class: inhibitors. actives 1.2% (n = 410,000); note: % is set by controls: 0 for no effect and ±100 for the full control effect; nearly all actives have a fitted effect of over 65% in size
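Inhibition was scored as loss of TGF-beta-induced (500 pg/mL final, 18 hours, 37 degrees C) GFP in HEPG2 cells carrying a CAGA-GFP reporter, in DMEM with 1% FBS. Well GFP was summed per cell; Activity was normalised to unstimulated and stimulated DMSO wells, then concentration-response fitting.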
Nrf2 ARE act: activates Nrf2 signaling; AREc32 ARE-luciferase reporter (MCF7-derived line), luminescence, 24 h; Potency, µM (doses to about 46.1 µM), inactives show top-dose activation, usual class: activators; actives 0.31% (n = 410,000); AID 624171; note: % of control where 0% means no effect; nearly all actives have a fitted effect of over 65% in size
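ARE-driven firefly luciferase activity in AREc32 cells measured after a 24 hr compound exposure at 37 deg C, using Steady-Glo reagent and a 30 min room-temperature hold.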
A549 tox: counter-screen for Nrf2 inhibitors: cytotoxicity in A549 cells; A549 ARE-Fluc cells, CellTiter-Fluor viability, 18-24 h; Potency, µM (titrated, usually from 46 µM), inactives show at the highest dose activity change, negative = cytotoxicity, hits mostly inhibitors; actives 0.16% (n = 390,000); note: % is set by controls: 0 for no effect and ±100 for the full control effect
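A549 ARE_Fluc cells in 5% FBS OPTI-MEM were exposed to compounds in concentration-response for 18-24 h at 37 deg C. Viability was read by CellTiter-Fluor fluorescence (Ex 405/Em 525) after 30 min, before the luciferase read.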
Nrf2 inh: Nrf2 pathway inhibition; A549 ARE-Fluc reporter, luciferase luminescence, 18-24 h; Potency, µM (doses to about 46 µM), without a hit: at the top dose activity change, negative = inhibition, hits mostly inhibitors; actives 2.1% (n = 360,000); AID 504444; note: % is set by controls: 0 for no effect and ±100 for the full control effect; nearly all actives have a fitted effect of over 60% in size
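Concentration-response testing used A549 ARE_Fluc cells at 5000 cells/well. Following an 18-24 h compound incubation, viability was read by fluorescence (Ex 405/Em 525) and luciferase output by luminescence.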
Starred values were filed as active, the others as inactive; u = inconclusive; x = no result given; ! = repeats disagree; [ ] = another dose, or the depositor's remark. The list is not random: actives were taken first. Their share in the collection is about 3.6%. Calls come from the whole dose curve; as a rule, active = well fitted curve in the direction sought with a large enough effect; inconclusive = small, poorly fitted or top-dose-only effect, or another doubt; inactive = no such curve, though single readings can be large; an effect the other way counts as inactive or inconclusive. Potency is the fitted concentration of half-maximal effect.

SMILES	HepG2 viability	TGFb SMAD3 inh	Nrf2 ARE act	A549 tox	Nrf2 inh
Cc1cccc(NC(=O)CSc2nc3sc(C)cc3c(=O)n2C)c1	-16%	-9%	6%	-9%	23µM*
O=C1NC(=O)C(c2ccccc2[N+](=O)[O-])=C1Nc1ccc(O)c(Cl)c1	-43%	u	5%	-2%	-12%
CCC(=O)C1=C(c2ccc(Cl)cc2)N(C(=O)CC)n2c(C)nnc2S1	-29%	6.3µM*	21%	-1%	x
N=c1scc(-c2ccccc2)n1/N=C/c1ccco1	-4%	-5%	11µM*	-6%	3%
Cc1nc(-c2coc3cc(O)c(C)cc3c2=O)cs1	-57%	-26%	2%	-7%	10µM*
CC(C)(C)c1cc(C(=O)NNc2cc(C(F)(F)F)ccc2Cl)n(Cc2ccccc2)n1	10µM*	11µM*	8%	u	u
Cc1cc(NC(=O)Nc2ccc(Cl)c(Cl)c2)no1	-36%	-9%	2%	0%	8%
CCOC(=O)C1=CCC2c3c(c4ccccc4n3C)C(=O)C1N2C(=O)OC(C)(C)C (centres undefined)	-23%	-1%	-2%	u	15µM*
Cc1cc(N2CCN(C)CC2)ccc1NC(=O)c1ccc(-c2ccc(Cl)cc2)o1	11µM*	u	2%	-18%	1%
CCCN(CCC)S(=O)(=O)c1ccc(C(=O)N2CCCc3ccccc32)cc1	3%	-11%	0%	-22%	18µM*
Cc1ccc(-c2nnn(CC(=O)N3CCN(c4ccccc4)CC3)n2)o1	-14%	-2%	0%	7%	3%
C/C(=N/NC(=O)CN(c1ccccc1)S(=O)(=O)c1ccccc1)c1ccccc1O	5.6µM*	7.1µM*	-2%	-2%	u
N#C/C(=C/c1ccc(Sc2nc3ccccc3[nH]2)o1)c1cccc(F)c1	-19%	u	18%	26µM*	21µM*
CN(C)S(=O)(=O)c1cccc(NC(=O)CCc2nc3sc4c(c3c(=O)[nH]2)CCCC4)c1	-15%	u	2%	-16%	16µM*
COc1ccc(NC(=O)C[C@H]2C(=O)N(Cc3ccccc3)C[C@@H]2c2ccc(OC)cc2)cc1	-6%	0%	0%	x	x
CCOC(=O)CCNC(=O)N1CCCC(C(=O)c2ccc3c(c2)OCO3)C1 (centres undefined)	1%	11%	0%	0%	-8%
O=S(=O)(Nc1cccc(-c2cn3cccnc3n2)c1)c1ccc(-c2ccccc2)cc1	-16%	-4%	4%	2%	x
O=C(c1ccc(Cl)cc1)C1CCN(C(=O)NC2CCCCC2)CC1	-19%	u	0%	-9%	18µM*
CCCOc1ccc(C(=O)Nc2c[nH]c(=O)[nH]c2=O)cc1	32%	-1%	0%	-4%	2%
Cc1ccccc1-c1nc2c(=O)n(C)c(=O)nc-2n(C)n1	1.1µM*	0.63µM*	x	4.1µM*	2.3µM*
CC(=O)N1c2ccc(S(=O)(=O)N3CCCC(C(=O)Nc4ccc(F)cc4)C3)cc2CC1C (centres undefined)	-14%	-16%	2%	-10%	18µM*
Cc1cn(-c2cccnc2)c(C)c1CNC[C@H]1O[C@@H](n2cnc3c(N)ncnc32)[C@H](O)[C@@H]1O	9%	11%	-1%	-3%	8%
NC(=O)c1ccc(N2CCN(c3ccc(O)cc3)CC2)c([N+](=O)[O-])c1	1%	-3%	1%	-22%	18µM*
COCC(=O)N(Cc1cc2cc(C)ccc2[nH]c1=O)c1ccc(C)c(C)c1	-3%	7%	2%	0%	22%
COC(=O)Nc1ccc(S(=O)(=O)NC2CCS(=O)(=O)C2)cc1 (centres undefined)	5%	-19%	0%	1%	-5%
SMILES	HepG2 viability	TGFb SMAD3 inh	Nrf2 ARE act	A549 tox	Nrf2 inh
COC(=O)c1cc(=O)n(CCc2ccc(OC)c(OC)c2)c(=Nc2ccc(F)c(Cl)c2)s1	1%	5%	0%	u	23µM*
CCOc1ccc(NC(=O)CCC(=O)NNC(=O)COc2ccc(C)cc2)cc1	-12%	5%	0%	7%	u
CN1CCN(c2ccccc2NC(=O)c2ccc([N+](=O)[O-])o2)CC1	2.5µM*	u	-2%	-14%	-7%
OCCC1CN(Cc2cnc(-c3ccc(Cl)cc3)nc2)CCN1C1CCCCC1 (centres undefined)	-31%	u	6%	8%	8%
COc1cc(/C=N/NC(N)=S)ccc1OCc1ccc(C)cc1	-7%	18µM*	6%	-3%	-15%
O=C(O)c1ccccc1Nc1cc(Cl)c2nonc2c1[N+](=O)[O-]	7%	1%	3%	u	5%
CCc1ccc(NC(=O)Cn2c(=O)c3cccn3c3ccccc32)cc1	-34%	u	12%	4%	23µM*!
COc1cccc(C2N(c3cccc(Cl)c3)C(=O)C3CCCN32)c1OC (centres undefined)	-17%	21%	2%	5%	u
C=CCn1c(C)cc(C(=O)COc2nncc3ccccc23)c1C	-3%	2%	0%	-12%	u
CCOC(=O)C1=C(C)N=C2c3ccccc3C(=O)C2C1c1ccc(Cl)cc1 (centres undefined)	-63%	u	8%	16µM*	u
CN1CCN(C2Cc3cc(F)ccc3Sc3ccc(Cl)cc32)CC1 (centres undefined)	-105%	32µM*	3%	2%	9%
COCCNC(=O)C(=O)NCC(c1ccc2c(c1)OCO2)N1CCOCC1 (centres undefined)	0%	6%	0%	9%	x
O=C(CN1CCC(n2nnc3cc(F)ccc32)CC1)N1CCc2ccccc2C1	-34%	-26%	0%	-8%	u
CC1CCCc2sc3nc(SCC(=O)c4ccc(Br)cc4)nc(N)c3c21 (centres undefined)	-17%	u	7%	-3%	-13%
CCc1nc2ccc(C(=O)NCCc3ccccn3)cn2c1N(C)Cc1ccc(N(C)C)cc1	13µM*	u	1%	x	x
CC(C)C(=O)Nc1c(C(=O)N2CCN(c3ccccc3F)CC2)oc2ccccc12	-9%	-8%	1%	1%	5%
CC12C=CC(=O)C=C1CCC1C3CCC(O)(C(=O)CO)C3(C)CC3OC312 (centres undefined)	7%	4%	0%	-3%	-12%
CCOc1ccc(-n2cc(C(=O)N3CCC(C)CC3)c3cc(OC)c(OC)cc3c2=O)cc1	-36%	13µM*	0%	-13%	u
CC(C)CC(=O)Nc1c(C(=O)N2CCN(c3ccccc3)CC2)oc2ccccc12	-14%	-17%	1%	3%	-23%
C/C(=N\NC(=O)COc1ccc(C(C)(C)C)cc1)c1ccc2c(c1)OCCO2	0%	u	3%	0%	-7%
COC(=O)Cc1[nH]nc2c1C1(C(=O)N(Cc3ccccc3)c3ccccc31)C(C#N)=C(N)O2 (centres undefined)	-10%	u	-1%	-7%	1%
C=CCNC(=O)CN(c1ccc(OC)cc1OC)S(C)(=O)=O	6%	-1%	0%	0%	13%
